Molecules are shown by their SMILES. Active and inactive are the calls of the source. Unless noted, how the calls were made is not given here.

A short description of experiment [1]: compounds binding Alexa647 anti-His antibody – biochemical, small-molecule microarray, 635 nm fluorescence, artefact control for SMM control protein annotation, primary screen (AID 1128).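 Further: score merges feature fluorescence with signal-to-noise for each printed compound spot.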 The following applies: higher = more signal.
The subject of experiment [2] is Human papillomavirus type 1a E7 protein (residues 1-88). Put plainly: HPV1a E7 small-molecule binders, primary screen, biochemical, small-molecule microarray, residues 1-88, 635 nm (AID 1129). The following applies: small-molecule microarray binding, fluorescence 635 nm; higher = more signal.
In experiment [3] the target is Focal adhesion kinase 1 (Homo sapiens) (UniProt Q05397). Put plainly: PTK2 protein binding on printed compound slides – biochemical, small-molecule microarray, 635/667 nm fluorescence, BSA, DTT, primary screen (AID 1130).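 Further: composite of spot emission at 667 nm and signal to noise over triplicate slides.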 The following applies: 635 nm fluorescence, higher = more signal.
Chain of Focal adhesion kinase 1 (Homo sapiens) (Q05397 whole entry, looked up): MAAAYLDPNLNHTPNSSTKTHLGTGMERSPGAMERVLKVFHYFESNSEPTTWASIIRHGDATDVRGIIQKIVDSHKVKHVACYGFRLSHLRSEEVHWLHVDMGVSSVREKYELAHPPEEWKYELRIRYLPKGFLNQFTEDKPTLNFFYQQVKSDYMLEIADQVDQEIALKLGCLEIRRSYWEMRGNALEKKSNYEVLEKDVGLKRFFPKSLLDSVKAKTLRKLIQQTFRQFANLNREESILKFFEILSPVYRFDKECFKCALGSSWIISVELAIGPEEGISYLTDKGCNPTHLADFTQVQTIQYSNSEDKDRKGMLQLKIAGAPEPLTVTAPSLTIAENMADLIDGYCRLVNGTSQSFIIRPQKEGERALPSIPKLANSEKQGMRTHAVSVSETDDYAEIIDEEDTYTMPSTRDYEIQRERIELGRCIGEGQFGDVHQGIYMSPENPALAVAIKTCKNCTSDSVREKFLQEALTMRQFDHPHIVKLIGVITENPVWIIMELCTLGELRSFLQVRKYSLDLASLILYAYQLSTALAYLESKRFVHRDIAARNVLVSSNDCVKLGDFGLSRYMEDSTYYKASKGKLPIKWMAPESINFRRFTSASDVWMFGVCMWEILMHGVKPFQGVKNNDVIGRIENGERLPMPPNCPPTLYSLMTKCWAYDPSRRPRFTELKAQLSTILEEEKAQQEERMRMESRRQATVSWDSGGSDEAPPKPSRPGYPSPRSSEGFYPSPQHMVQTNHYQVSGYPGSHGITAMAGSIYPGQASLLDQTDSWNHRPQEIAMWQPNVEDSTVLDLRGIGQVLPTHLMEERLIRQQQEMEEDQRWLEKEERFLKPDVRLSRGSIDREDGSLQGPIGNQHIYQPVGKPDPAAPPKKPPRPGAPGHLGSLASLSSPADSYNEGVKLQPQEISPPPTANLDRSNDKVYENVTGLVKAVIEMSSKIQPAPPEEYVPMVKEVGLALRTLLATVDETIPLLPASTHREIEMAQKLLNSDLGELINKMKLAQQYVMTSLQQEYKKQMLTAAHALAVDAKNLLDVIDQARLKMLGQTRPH
In experiment [4] the test system is Fibrinogen (Alexa647-labelled). Put plainly: Alexa647-fibrinogen binding to printed small molecules – biochemical, small-molecule microarray, 635/667 nm fluorescence, artefact control for SMM control-protein annotation, profiling panel (AID 1131).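 Further: z-score merges 667 nm fluorescence with per-spot signal-to-noise over triplicate slides.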 The following applies: fibrinogen-A647 binding fluorescence, higher = more signal.
Experiment [5] concerns the target Follistatin (Homo sapiens) (UniProt P19883). The experiment in a line: FST protein binding to printed compounds – biochemical, small-molecule microarray, 635/667 nm fluorescence, primary screen (AID 1132). The following applies: 635 nm fluorescence, higher = more signal.
In experiment [6] the target is Fibroblast growth factor 2 (Homo sapiens) (UniProt P09038). Put plainly: basic fibroblast growth factor binding to printed compounds – biochemical, small-molecule microarray, 635/667 nm fluorescence, primary screen (AID 1133). The following applies: FGF2, fluorescence 635/667, higher = more signal.
Chain of Fibroblast growth factor 2 (Homo sapiens) (P09038 whole entry, looked up): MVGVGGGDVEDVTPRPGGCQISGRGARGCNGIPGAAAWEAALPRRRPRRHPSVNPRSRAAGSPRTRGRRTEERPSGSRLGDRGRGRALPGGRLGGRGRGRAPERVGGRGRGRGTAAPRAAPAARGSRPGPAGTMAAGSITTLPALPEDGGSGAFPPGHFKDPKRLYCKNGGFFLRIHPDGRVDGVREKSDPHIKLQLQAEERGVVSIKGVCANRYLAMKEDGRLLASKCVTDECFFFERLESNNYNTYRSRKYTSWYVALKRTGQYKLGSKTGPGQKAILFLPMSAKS
A short description of experiment [7]: JC-1 mitochondrial potential readout, lung cancer cells – cell-based, A549, JC-1 fluorescence, basal, 24 h, 100 nL, profiling panel (AID 1138).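 Further: A549 lung adenocarcinoma cells under basal conditions with no added stimulus; test concentration not given here.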 The following applies: higher = more signal.
A further experiment concerns Lefty1. The experiment in a line: Lefty1 protein binding to printed compounds – biochemical, small-molecule microarray, 635/667 nm fluorescence, primary screen (AID 1139). The following applies: fluorescence 635/667, higher = more signal.
Experiment [8] relates to wheat germ agglutinin (Triticum aestivum), Alexa647-labelled. The experiment in a line: Alexa647-WGA lectin binding to printed small molecules – biochemical, small-molecule microarray, 635/667 nm fluorescence, artefact control for SMM control-protein annotation, profiling panel (AID 1140).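 Further: score merges 667 nm feature emission with signal to noise over triplicate slides.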 The following applies: WGA-A647 binding, 635 nm fluorescence, higher = more signal.
Experiment [9] concerns the target Luciferin 4-monooxygenase (Photinus pyralis) (UniProt P08659). The experiment in a line: inhibition of purified Photinus pyralis luciferase – biochemical, luminescence, purified enzyme, 2006 set, primary screen (AID 1141).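 Further: cell-free assay with purified firefly luciferase at 100 ng per well in PBS; test concentration not given here.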 The following applies: purified firefly luciferase, SteadyGlo luminescence, 30 min; higher = more signal, called active from +8 up or from −8 down.

In experiment [10] the test system is Wnt5a (protein binding on small-molecule microarray). Put plainly: small molecules binding Wnt5a protein – biophysical, small-molecule microarray, 635/667 nm fluorescence, primary screen (AID 1142).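 Further: fluorescence read at 667 nm with signal to noise per printed feature.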 The following applies: 635 nm fluorescence, higher = more signal.
Experiment [11] in a line: ATP-based viability of Huh7 replicon cells – cell-based, CellTiter-Glo luminescence, basal, 48 h, cytotoxicity control for HCV replication inhibitor project, primary screen (AID 1143).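 Further: Huh7 hepatoma cells carrying a hepatitis C replication reporter with no stimulus; test concentration not given here.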 The following applies: higher = more signal, called active from +8 up or from −8 down. On the technique in general: Replicon systems follow genome replication, usually without infectious particles.

Experiment [12] in a line: Pseudomonas biofilm growth suppression – PAO1 strain, BacTiter-Glo luminescence, LB-PBS, primary screen (AID 1144). The following applies: P. aeruginosa PAO1 biofilm, 12 h, higher = more signal.
Experiment [13] can be described thus: basal CRE-LacZ reporter activity in PC12 – cell-based, unstimulated, primary screen (AID 1145). The following applies: no forskolin, luminescence, 4.5 h, higher = more signal, called active from +8 up or from −8 down.
The nature of experiment [14]: forskolin-driven CRE-LacZ activity in PC12 – cell-based, CRE-LacZ reporter, forskolin-stimulated, primary screen (AID 1146).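 Further: PC12 cells with 6xCRE LacZ reporter stimulated by forskolin 10 µM; beta-galactosidase reporter signal reflecting CREB driven transcription.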 The following applies: luminescence, 4.5 h, higher = more signal, called active from +8 up or from −8 down.
Experiment [15] has as its target Streptavidin (Streptomyces avidinii) (UniProt P22629). The experiment in a line: compounds binding control protein streptavidin – biophysical, small-molecule microarray, 635/667 nm fluorescence, artefact control for SMM compound annotation, primary screen (AID 1147).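 Further: signal reflects streptavidin binding to arrayed compounds as a control protein.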 The following applies: higher = more signal.
A short description of experiment [16]: probe aInhba binding on compound microarray – biochemical, small-molecule microarray, 635/667 nm fluorescence, primary screen (AID 1148).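 Further: score merges 667nm spot fluorescence with signal-to-noise for antibody binding to printed compounds.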 The following applies: higher = more signal.
The target of experiment [17] is Torsin-1A (Homo sapiens) (UniProt O14656). Put plainly: TOR1A wild-type binding on microarray – cell lysate, small-molecule microarray, lysate, 635/667 nm, primary screen (AID 1149). The following applies: COS7 hTOR1A-WT lysate, 635 nm fluorescence, higher = more signal.
Chain of Torsin-1A (Homo sapiens) (O14656 whole entry, looked up): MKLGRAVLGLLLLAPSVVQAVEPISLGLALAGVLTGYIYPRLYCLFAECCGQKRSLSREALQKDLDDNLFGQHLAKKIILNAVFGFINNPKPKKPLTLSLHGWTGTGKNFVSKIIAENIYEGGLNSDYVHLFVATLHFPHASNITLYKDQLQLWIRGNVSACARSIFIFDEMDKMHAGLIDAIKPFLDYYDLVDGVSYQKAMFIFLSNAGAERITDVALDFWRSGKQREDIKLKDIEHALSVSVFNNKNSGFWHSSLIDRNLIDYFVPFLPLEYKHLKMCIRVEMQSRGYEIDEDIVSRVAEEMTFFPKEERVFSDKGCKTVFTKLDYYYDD
The target is the same in experiment [18]. The experiment in a line: torsin A mutant lysate binding on microarrays – cell lysate, small-molecule microarray, COS7 lysate, 635/667 nm fluorescence, primary screen (AID 1150).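 Further: score pools 667 nm emission and signal to noise measuring lysate protein binding.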 The following applies: COS7 hTOR1A mutant lysate, 635 nm fluorescence, higher = more signal.
Experiment [19] has as its system Sonic hedgehog protein (Shh). Put plainly: Sonic hedgehog microarray binding compounds – biochemical, small-molecule microarray, 635/667 nm fluorescence, primary screen (AID 1151).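 Further: Shh protein binding to compounds spotted on small-molecule microarray slides; score combines spot fluorescence intensity with signal-to-noise across triplicate slides.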 The following applies: 635 nm fluorescence, higher = more signal.

Chain of Streptavidin (Streptomyces avidinii) (P22629 whole entry, looked up): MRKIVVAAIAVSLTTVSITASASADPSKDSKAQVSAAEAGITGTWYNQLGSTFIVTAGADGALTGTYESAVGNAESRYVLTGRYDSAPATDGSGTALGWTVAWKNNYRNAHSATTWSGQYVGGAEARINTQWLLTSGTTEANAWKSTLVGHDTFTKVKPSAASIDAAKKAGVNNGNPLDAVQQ
Chain of Luciferin 4-monooxygenase (Photinus pyralis) (P08659 whole entry, looked up): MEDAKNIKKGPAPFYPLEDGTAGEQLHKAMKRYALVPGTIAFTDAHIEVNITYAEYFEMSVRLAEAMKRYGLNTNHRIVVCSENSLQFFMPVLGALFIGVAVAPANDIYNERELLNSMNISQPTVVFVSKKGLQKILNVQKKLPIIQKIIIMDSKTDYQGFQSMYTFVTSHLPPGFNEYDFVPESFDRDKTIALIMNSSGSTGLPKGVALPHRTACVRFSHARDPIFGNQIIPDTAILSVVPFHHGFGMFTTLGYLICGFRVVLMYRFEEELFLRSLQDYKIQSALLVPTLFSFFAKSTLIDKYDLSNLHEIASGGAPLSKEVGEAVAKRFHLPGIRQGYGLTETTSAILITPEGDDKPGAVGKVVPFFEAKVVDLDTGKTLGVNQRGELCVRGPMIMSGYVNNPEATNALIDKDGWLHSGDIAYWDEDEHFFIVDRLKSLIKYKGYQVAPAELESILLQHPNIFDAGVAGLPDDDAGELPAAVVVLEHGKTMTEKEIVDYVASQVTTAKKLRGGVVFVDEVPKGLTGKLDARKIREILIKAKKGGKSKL
Chain of Follistatin (Homo sapiens) (P19883 whole entry, looked up): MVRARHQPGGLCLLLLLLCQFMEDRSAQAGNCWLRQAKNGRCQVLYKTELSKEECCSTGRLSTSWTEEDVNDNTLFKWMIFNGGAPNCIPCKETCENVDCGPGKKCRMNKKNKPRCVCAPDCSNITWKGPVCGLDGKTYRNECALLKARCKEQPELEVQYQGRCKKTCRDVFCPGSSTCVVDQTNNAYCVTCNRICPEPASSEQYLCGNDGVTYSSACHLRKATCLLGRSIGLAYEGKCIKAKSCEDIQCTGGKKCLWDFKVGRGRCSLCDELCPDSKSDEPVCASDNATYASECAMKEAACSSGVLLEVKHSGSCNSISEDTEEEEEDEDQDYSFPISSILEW

For `CC(=O)c1ccc(C(O)C2C=CC3C(=O)N(C)C(=O)C3N2NC(=O)OC(C)(C)C)cc1` (stereo not given), the composite z-score is 0.777 in experiment [1]; 1.23 in experiment [2]; 1.54 in experiment [3]; 1.05 in [4]; 0.046 in [5]; 0.14 in experiment [6]. In addition, the composite z-score was 0.337 in the experiment with Lefty1; 1.34 in experiment [8]; 0.468 in experiment [10]; 1.83 in experiment [15]; 0.182 in [16]; -0.0551 with Torsin-1A (Homo sapiens) [17]. Besides, the values for the composite z-score (in the experiment with Torsin-1A (Homo sapiens) [18]; in experiment [19]) were 0.548 and -0.0538, respectively. For the same molecule, the z-score in experiment [7] was -0.082; in experiment [9], -0.068 (inactive); in experiment [11] it was 0.847 (inactive); in [12], 0.626 (inactive); in [13], 0.246 (inactive); in experiment [14], 1.51 (inactive).

In the case of `COC(=O)[C@@]1(Cc2ccccc2CN=[N+]=[N-])COC(c2ccc(OCCCO)cc2)=N1`, the composite z-score in experiment [1] was -0.322; in experiment [2], -0.493; in [3], -0.161; in [4] it was -2.41; in experiment [5], -1.88; in experiment [6], -1.18. Moreover, the composite z-score in the experiment with Lefty1 was -1.65; in experiment [8], 0.0216; in experiment [10], -1.09; in experiment [15], -1.25; in [16], -0.203; with Torsin-1A (Homo sapiens) [17] it was -3.23. Besides, the composite z-score with Torsin-1A (Homo sapiens) [18] was -2.37; in [19], -1.15. In addition, the z-score is -0.408 in experiment [7]; -1.88 (inactive) in [9]; -3.56 (inactive) in [11]; -0.0995 (inactive) in [12]; 1.19 (inactive) in [13]; -0.244 (inactive) in [14].

As for `C=CCN1C(=O)[C@]2(O[C@H](CCO)[C@@H]([Si](C)(C)c3ccc(OC)cc3)[C@@H]2C)c2ccccc21`, the composite z-score in experiment [1] is 0.0171; in experiment [2], 0.745; in experiment [3], -0.0378; in experiment [4], 0.641; in [5], -0.862; in [6], -0.14. Moreover, the composite z-score was 0.058 with Lefty1; 0.134 in [8]; -0.381 in experiment [10]; -0.652 in experiment [15]; -0.209 in experiment [16]; -0.958 in the experiment with Torsin-1A (Homo sapiens) [17]. For the same molecule, the composite z-score with Torsin-1A (Homo sapiens) [18] was -0.0259; in experiment [19], -1.12. Further, the z-score in [7] was -1.83; in [9] it was -0.43 (inactive); in [11] it was -8 (inactive); in [12], -0.566 (inactive); in experiment [13] it was 19.5 (active); in experiment [14], -3.3 (inactive).

As for `CCCC[C@@H](O)C1=C(COC)Cn2c(=O)n(-c3ccccc3)c(=O)n2[C@H]1CO`, the composite z-score in experiment [1] was 0.0209; in [2], -0.155; in experiment [3], -0.109; in experiment [4], 0.894; in experiment [5], -0.266; in experiment [6], 0.0646. Further, the composite z-score is -0.0726 with Lefty1; 0.858 in experiment [8]; -0.296 in [10]; -0.538 in [15]; -0.128 in experiment [16]; -0.527 with Torsin-1A (Homo sapiens) [17]. Also, the composite z-score is -0.577 with Torsin-1A (Homo sapiens) [18] and 0.223 in [19]. The z-score in experiment [7] is -0.239; in [9], -1.65 (inactive); in [11], -0.915 (inactive); in experiment [12] it was -0.313 (inactive); in experiment [13], -0.0487 (inactive); in experiment [14], -1.11 (inactive).

As to `CCCCC(O)C1C=CC2C(=O)NC(=O)C2N1Nc1ccccn1` (stereo not given), the composite z-score in experiment [1] was 1.12; in experiment [2], 0.0748; in [3], 0.205; in [4], -0.796; in [5] it was -0.117; in [6], 0.256. For the same molecule, the composite z-score is -0.0094 with Lefty1; 0.135 in experiment [8]; -0.0034 in experiment [10]; 0.0033 in experiment [15]; 0.0225 in [16]; 0.477 with Torsin-1A (Homo sapiens) [17]. For the same molecule, the composite z-score is 0.203 with Torsin-1A (Homo sapiens) [18] and -0.432 in [19]. The z-score in experiment [7] was -0.0561; in experiment [9], -0.407 (inactive); in [11], 0.294 (inactive); in experiment [12], -0.314 (inactive); in experiment [13] it was -0.133 (inactive); in experiment [14] it was 0.438 (inactive).

For the origin of these results see PubChem BioAssay.
